Compound activity as filed in PubChem.
RAD52 inh = blocks human RAD52 DNA annealing; recombinant RAD52 DNA annealing, FRET fluorescence; AID 651710; inhibition, % at 18.7 µM; hit rate 0.46% among 360,000;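 active = every replicate showing at least 50% inhibition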
NSD2 inh = inhibitors of human histone methyltransferase NSD2. O96028. NSD2 peptide methylation, AlphaScreen, 120 min. inhibition, % at 12.5 µM. hit rate 0.54% among 310,000. AID 743445; in the data active = inhibition above about 50%
Ecoli rRNA inh = selective bacterial rRNA inhibition in E. coli; E. coli WT GFP vs humanized-ribosome RFP mutants, fluorescence, 24 h; hits give low values; DMSO median 0, no signal -100; GFP signal change (wild-type ribosome), % (concentration not given with the values); hit rate 1.6% among 350,000;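 active = significant combined selectivity score with lowered wild-type GFP, culture density cut under 30%, mutant RFP and density less affected; inactive = any of these conditions unmet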
MLL AF4-AF9 inh = blocks AF4 peptide binding to human AF9. P42568. AlphaScreen, biotin-AF4 peptide binding to FLAG-AF9. inhibition, % at 10 µM. hit rate 0.47% among 350,000;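 active = every replicate reaching a set inhibition limit, whatever the replicate mean, cut at about 25% in these data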;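 also: 0% = plate neutral control median and 100% = total signal loss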
Casp6 inh = inhibitors of human caspase-6. P55212. purified caspase-6, Z-VEID-R110 cleavage fluorescence. inhibition, % at 12.5 µM. hit rate 0.53% among 350,000. AID 686996;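 active = mean inhibition across replicates at least about 35%, with every replicate also reaching that limit, limit read from the data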;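 also: 0% = median of neutral control wells and 100% = no fluorescence left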
Target sequence (P55212 24-179 limits assumed): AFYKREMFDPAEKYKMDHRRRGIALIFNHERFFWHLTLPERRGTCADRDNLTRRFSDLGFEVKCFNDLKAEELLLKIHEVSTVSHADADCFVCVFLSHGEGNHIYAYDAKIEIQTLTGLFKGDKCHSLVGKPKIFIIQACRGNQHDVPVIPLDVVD
Target sequence (P55212 194-293 limits assumed): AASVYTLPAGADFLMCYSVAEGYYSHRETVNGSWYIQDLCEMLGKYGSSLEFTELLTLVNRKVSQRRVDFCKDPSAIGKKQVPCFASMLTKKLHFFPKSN
Numbers without * were called inactive; · = not tested or not shown. Shown are actives, neighbours in structure and some others; about 2.5% of the full set was active somewhere.

SMILES | RAD52 inh | NSD2 inh | Ecoli rRNA inh | MLL AF4-AF9 inh | Casp6 inh
COc1ccccc1NC(=O)N(C)C[C@@H]1Oc2ncc(C#CC(C)C)cc2C(=O)N([C@@H](C)CO)C[C@H]1C | 2 | · | 4 | -2 | -2
CNC(=O)C[C@H]1CC[C@@H]2[C@@H](COc3ccc(NC(=O)c4cccc(OC)c4)cc3C(=O)N2C)O1 | -10 | · | -3 | -7 | 0
N/C(=N\OC(=O)Nc1cccc(C(F)(F)F)c1)c1ccno1 | -22 | -1 | -51* | 0 | 1
CN(C)CCCN(C(=O)c1ccc(S(=O)(=O)N2CCc3ccccc3C2)cc1)c1nc2c(F)cccc2s1 | -6 | 4 | -47* | 10 | 14
Nc1[nH]c(C(=O)c2ccccc2)c(-c2ccc(Cl)cc2Cl)c1C(=O)c1ccc(Cl)c(Cl)c1 | -26 | · | -6 | 0 | -2
Cc1nc2ccc3nc(NC(=O)c4ccc5c(c4)OCCO5)sc3c2s1 | · | 0 | · | · | ·
Cc1cccc(NC(=O)c2cc(-c3ccc(C)c(C)c3O)n[nH]2)c1 | -21 | 1 | -17* | -1 | 2
N#C[C@H]1[C@@H](c2ccc(/C=C/c3ccccc3)cc2)[C@@H](CO)N1C(=O)C1CCCCC1 | -81 | · | 1 | 1 | 0
N#CC1=C(N)OC2=C(CCc3ccccc32)C1c1ccccc1Cl (centres undefined) | -36 | -2 | -22* | 5 | 1
CO[C@@H]1CN(C)C(=O)c2cc(NS(=O)(=O)c3cn(C)cn3)ccc2OC[C@@H](C)N(C)C[C@H]1C | · | · | 2 | · | ·
COC(=O)C1=C(C)NC2=C(C(=O)CCC2)C1c1ccc(-c2ccsc2C(=O)OC)o1 (centres undefined) | -18 | 7 | -24* | 1 | 9
CCOC(=O)c1c(-c2ccccc2)oc2ccc(OC(C)C(=O)O)cc12 (centres undefined) | -9 | -5 | -14 | 2 | 0
O=C(CSc1nc(O)c(Cc2ccccc2)c(=O)[nH]1)Nc1nnc(SCc2ccccc2)s1 | -11 | 31 | 16 | -4 | 51*
Cc1nc(N)c(CC(Br)CBr)c(Cl)n1 (centres undefined) | -3 | -1 | -38* | 6 | 4
CC(C)(C)c1csc(NC(=O)Cc2cccs2)n1 | -17 | 1 | -23* | -2 | 4
Cc1ccc(NS(=O)(=O)c2cccc(C(=O)N3CCCCCCC3)c2)cc1 | 0 | 3 | -3 | -34 | -2
O=C(O)c1cccc(S(=O)(=O)Nc2ccccc2Cc2ccccc2)c1 | -5 | -4 | -5 | 44* | 3
Cc1c(Cl)cccc1NC(=S)N1CCN(C(=O)c2ccco2)CC1 | -5 | 0 | -28* | 0 | -3
CC1(C)Cc2c(sc(NC(=O)c3ccco3)c2C(=O)O)CO1 | -18 | · | -6 | 0 | 37*
O=C(O)c1cccc(-n2c(O)c(C=C3N=c4ccccc4=N3)sc2=S)c1 | -50 | · | 7 | -3 | 59*
CS(=O)(=O)Nc1ccc2c(c1)[C@H]1C[C@@H](CC(=O)NCc3ccc(-c4ccccc4)cc3)O[C@H](CO)[C@H]1O2 | · | · | -4 | · | ·
CC(=O)c1ccc2c(c1)C1C=CCC1C(C(=O)O)N2 (centres undefined) | 1 | 128* | 7 | -12 | ·
c1ccc(CSc2nc3ccccc3[nH]2)cc1 | -3 | · | -22* | -3 | -2
O=[N+]([O-])c1ccc(N2CCN(Cc3ccc([N+](=O)[O-])o3)CC2)cc1 | -20 | 1 | -23* | 1 | 3
CCn1cc([N+](=O)[O-])c(C(=O)Nc2ccn(C34CC5CC(CC(C5)C3)C4)n2)n1 | · | 2 | · | · | ·
SMILES | RAD52 inh | NSD2 inh | Ecoli rRNA inh | MLL AF4-AF9 inh | Casp6 inh
COc1ccc(N2CCN(CC(O)COC(c3ccccc3)c3ccccc3)CC2)cc1 (centres undefined) | -9 | 23 | -8 | 16 | 1
CO[C@H]1CN(C)C(=O)c2ccc(NC(=O)C3CCCC3)cc2OC[C@@H](C)N(CCC(F)(F)F)C[C@H]1C | 9 | · | -1 | 28* | 1
O=C(COC(=O)C12CC3CC(CC(O)(C3)C1)C2)Nc1ccc(Cl)cc1F | -13 | -1 | 5 | -1 | -1
Cc1ccc2c(c1)c1c(n2CC(O)CNC2CCCCC2)CCCC1 (centres undefined) | 25 | · | -28 | 30* | 49*
Cc1ccc(OCC(=O)NNC(=O)C2CCN(c3ncnc4sc(C)c(C)c34)CC2)cc1 | -13 | -1 | -17 | -1 | -2
CC(=O)n1cc(N(C(=O)CCl)c2ccc([N+](=O)[O-])cc2)c2ccccc21 | -10 | · | -36* | 7 | 14
C[C@@H]1CN([C@H](C)CO)C(=O)c2cc(NC(=O)CCCN(C)C)ccc2O[C@@H](C)CCCCO[C@H]1CN(C)Cc1ccncc1 | -8 | · | 4 | -10 | 0
CN(C)CCNc1ncnc2ccccc12 | -1 | 5 | 7 | · | -66
CN(C)CC(=O)Nc1ccc2c(c1)[C@@H]1C[C@@H](CC(=O)NCc3ccc(-c4ccccc4)cc3)O[C@H](CO)[C@@H]1O2 | 30 | · | -1 | 7 | -4
CC(C)(C)c1ccc(-c2cn(-c3ccc(Br)cc3)c3[n+]2CCCS3)cc1 | 7 | -5 | -50* | 4 | -3
Cc1ccnc(NC(=O)c2cccc(NC(=O)c3cccc(Cl)c3)c2)c1 | · | -1 | · | · | ·
CCN(C(=O)c1cccc2c1-c1ccccc1C2=O)c1ccccc1 | · | 2 | · | · | ·
Cc1cc(C)n2nc(-c3ccc(Cl)cc3)cc2n1 | -9 | 3 | -2 | 5 | 6
O=C(Cc1ccc(Br)cc1)Nc1cccc(S(=O)(=O)N2CCOCC2)c1 | 0 | 1 | -30* | 2 | 0
COc1ccc(C2c3sc(=O)[nH]c3SC3C4CCC(C4)C23)cc1 (centres undefined) | · | -1 | · | · | ·
CN(C)CCCN(C(=O)CCc1ccccc1)c1nc2ccc(F)cc2s1 | · | -2 | · | · | ·
C=CCc1cc(OC)ccc1OCCN(C)Cc1ccccc1 | -12 | 18 | -30* | 13 | 2
N#C[C@H]1[C@@H](c2ccccc2-c2ccc(F)cc2)[C@@H](CO)N1c1ncc(-c2ccccc2)s1 | -10 | · | 1 | 0 | 1
CC(C)NC(=O)N(C)C[C@@H]1OCCCC[C@@H](C)Oc2ccc(NC(=O)CCC(F)(F)F)cc2C(=O)N([C@@H](C)CO)C[C@H]1C | -4 | · | -1 | -3 | -3
CCOC(=O)N1CCN(C(=O)CSCC(=O)Nc2nc(-c3ccc(-c4ccccc4)cc3)cs2)CC1 | -10 | · | 4 | -6 | -1
COc1ccc(NC(=O)N2CCCCN3[C@@H](CO)[C@H](c4ccc(C#Cc5ccccc5)cc4)[C@@H]3C2)cc1 | 69* | · | · | 19 | 0
NNC(=O)CNC(=O)Nc1n[nH]c(=S)s1 | -6 | -1 | 8 | -6 | 61*
Cc1c(C(=O)N(Cc2ccc(N(C)C)cc2)C2CCS(=O)(=O)C2)oc2ccccc12 (centres undefined) | -11 | 7 | -10 | 61* | 0
C[C@H]1CN([C@@H](C)CO)C(=O)Cc2cc(NC(=O)CCCCCC(=O)Nc3ccccc3N)ccc2O[C@H]1CN(C)S(=O)(=O)c1ccc(Cl)cc1 | · | · | 3 | · | ·
CCn1nc2cc(C(=O)NCCc3cccs3)ccc2c1OC | -13 | · | 8 | 26* | 1
O=C(CN1C(=O)c2ccccc2S1(=O)=O)NCCSCc1c(F)cccc1Cl | -16 | -8 | -30* | -1 | -2
C[C@@H]1CN([C@H](C)CO)C(=O)c2cc(NS(=O)(=O)c3ccc(Cl)cc3)ccc2O[C@@H](C)CCCCO[C@@H]1CN(C)C(=O)c1ccccc1 | 9 | · | 3 | -2 | 3
